Experimental data published in PMC4552634, “A New Set of Chemical Starting Points with Plasmodium falciparum Transmission-Blocking Potential for Antimalarial Drug Discovery” (PLoS ONE, 2015).
Hit rate of the full screen: of about 13,000 compounds, about 3,200 (25%) showed an effect of 50% or more. The list shows a part of the results.

What follows are compounds tested on P. falciparum stage V gametocytes. Conditions: 48 h, 5 µM; inhibitor.
Design: BacTiter-Glo ATP luminescence viability of purified stage V gametocytes in 384-well plates, per cent inhibition versus DMSO

Structure (SMILES)	% Inhibition
CCOC(=O)C(=O)N1c2ccc(OCC)cc2-c2c(ssc2=S)C1(C)C [TCMDC-124090]	-28.77%
COc1ccccc1OCCN(CC(O)COc1cccc2[nH]c3ccccc3c12)CC(O)COc1cccc2[nH]c3ccccc3c12 (stereo not shown) [TCMDC-141980]	-17.57%
CCOC(=O)N1CCN(CCCNc2c3ccc(Cl)cc3nc3ccc(OC)cc23)CC1 [TCMDC-137480]	40.55%
Cc1ccc(C2(C)CC(C)(C)N(C(=O)COc3ccc4ccccc4c3)c3ccccc32)cc1 (stereo not shown) [TCMDC-124089]	-65.04%
Clc1ccc2c(NN=Cc3ccccc3)ccnc2c1 [TCMDC-123962]	-43%
NC1CCN(Cc2cccc(-c3ccc(-c4nc5ccccc5[nH]4)s3)c2)C1.O=C(O)C(F)(F)F (stereo not shown) [TCMDC-133869]	26.1%
CCOc1ccc(C2CCN(CCN3CCC(NC(=O)c4ccc(-c5ccc(C(F)(F)F)cc5)cc4)CC3)CC2)c(OCC2CC2)c1 [TCMDC-138832]	-29.12%
NCC1CCCN1Cc1cccc(-c2ccc(-c3nc4cc(C(F)(F)F)ccc4[nH]3)s2)c1.O=C(O)C(F)(F)F (stereo not drawn) [TCMDC-132992]	36.35%
COc1cccc(Nc2c(C(N)=O)cnc3ccc(-c4ccc([S+](C)[O-])cc4)cc23)c1 (stereo not shown) [TCMDC-135184]	93.94%
Cc1ccc2c(N/N=C/c3cccc([N+](=O)[O-])c3)cc(C)nc2c1 [TCMDC-142072]	87.02%
CNC(=O)NC1=NC(C)(C)N(OCCCOc2cc(Cl)c(Cl)cc2Cl)C(N)=N1 [TCMDC-131701]	9.937%
CN1CCN(CCNc2c3ccccc3nc3ccc4ccccc4c23)CC1 [TCMDC-137724]	54.46%
Fc1ccc2[nH]c(-c3cccc(-c4ccc(CNCCN5CCNCC5)cc4)c3)nc2c1 [TCMDC-132863]	90.56%
COc1ccccc1-c1sccc1C(=O)NC1(c2cc(Cl)cc(Cl)c2)CCCC1 [TCMDC-136461]	-44%
CCOC(=O)c1ccc(OCCOc2ccccc2)cc1 [TCMDC-125533]	1.604%
COc1ccc2nccc([C@@H](O)CN3CCC(NCc4cnc5c(c4)NC(=O)CS5)C(F)C3)c2c1 (stereo partly drawn) [TCMDC-141716]	19.26%
N#Cc1ccc(N(CCOc2ccc(Cl)c(F)c2)Cc2ccccc2C(F)(F)F)cc1C(F)(F)F [TCMDC-132797]	-6.991%
Cc1ccccc1CNc1noc(-c2c(F)cccc2Cl)n1 [TCMDC-133373]	21.36%
Cc1cnc(-c2cccc(C(=O)NC3CCC(CCN4CCc5ccc(C#N)cc5CC4)CC3)c2)[nH]1 (stereo not shown) [TCMDC-139842]	-56.62%
CC(C)NCc1ccc(-c2cccc(-c3nc4ccc(F)cc4[nH]3)c2)cc1 [TCMDC-132737]	4.072%
Nc1nccc2ccc(-c3cccc4ncccc34)cc12 [TCMDC-133424]	95.32%
O=C(/C=C/c1ccc(Cl)c(Cl)c1)NCCCCCN1CCC(NC(=O)Nc2ccc(OC(F)F)cc2)CC1 [TCMDC-135722]	-13.06%
COc1ccc(C(=O)Nc2ccc3oc(-c4ccc(C(F)(F)F)cc4)cc3c2)cc1CCCN(C)C [TCMDC-138694]	15.28%
O=C(Nc1cccc(-c2cc(-c3c(Cl)cccc3Cl)no2)c1)c1cnc2ccccc2c1 [TCMDC-136759]	13.25%

Structure (SMILES)	% Inhibition
CC(=O)N(Cc1ccccc1-c1cccc(CNCCc2ccccc2)c1)C1CCN(Cc2ccccc2)CC1 [TCMDC-140524]	45.75%
O=C(NCc1cccc(C(F)(F)F)c1)C1CCCN(C(=O)c2ccc(O)c(-c3ccc(Cl)c(Cl)c3)c2)C1 (stereo not shown) [TCMDC-140885]	20.85%
COc1cc([N+](=O)[O-])ccc1NC(=O)c1cc(Cl)ccc1O [TCMDC-124051]	28.26%
CC(C)Oc1ccccc1-c1csc(C(=O)NCC2CCN(Cc3ccc(C(C)(C)C)cc3)C2)c1 (stereo not drawn) [TCMDC-134512]	5.537%
CCC(CC)(Cc1ccccc1)NC(=O)[C@H](CC1CCCCC1)Nc1ccc(C#N)c2ccccc12 [TCMDC-136634]	-0.7992%
COc1cc(C)ccc1S(=O)(=O)N1CCCCC(c2ccc(C(F)(F)F)cc2)=N1 [TCMDC-134533]	19.73%
Cc1cccc(Nc2nc(NCCCCN)nc3cc[nH]c(=O)c23)c1 [TCMDC-134946]	47.91%
Cc1cccc2[nH]c(-c3cccc(-c4cccc(NC(=O)Nc5cccc(C#N)c5)c4)c3)nc12 [TCMDC-133194]	-35.1%
Cc1cnccc1/C=C/c1cccc(OCCCN2CCc3ccc(S(C)(=O)=O)cc3CC2)c1 [TCMDC-135876]	29.22%
O=C(NCc1ccccc1)Nc1ccc(-c2cccc(-c3nc4ccc(C(F)(F)F)cc4[nH]3)c2)cc1 [TCMDC-133160]	-18.34%
Cc1cc(N[C@@H](Cc2ccccc2)C(=O)NC2CCCC2)nc(NCC2CCCCC2)n1 [TCMDC-134927]	-16.19%
CCCC(=O)Nc1ccc(OCCCN(Cc2ccccc2C(F)(F)F)c2ccc(C#N)c(C(F)(F)F)c2)cc1 [TCMDC-135466]	20.73%
CC(C)CCCC(C)(C)NC[C@@H](O)[C@H](Cc1ccccc1)NC(=O)c1cc(NC(C)C)cc(N2CCCCS2(=O)=O)c1 [TCMDC-135206]	89.31%
Cc1c(C(=O)N2CCc3cc4nccc(N5CCN6CCC[C@H]6C5)c4cc32)cnn1-c1ccc(C#N)cc1 [TCMDC-141315]	14.04%
CCCCNCCOc1ccc(-c2nc(-c3ccccc3)c(-c3ccccc3)[nH]2)cc1 [TCMDC-138053]	74.26%
COc1ccc2nccc([C@@H](O)CN3CCC(NCc4nc5c(cc4Cl)OCC(=O)N5)C(F)C3)c2c1 (stereo partly shown) [TCMDC-141722]	15.19%
Nc1nc(N)c2c(Sc3ccc(F)cc3)cccc2n1 [TCMDC-137179]	36.57%
Nc1nccc2ccc(-c3ccc(NC(=O)Nc4cc(C(F)(F)F)ccc4F)cc3)cc12 [TCMDC-133422]	80.96%
COC(=O)c1ccc(CC(C)NCC(O)c2cccc(I)c2)cc1 (stereo not shown) [TCMDC-131484]	-10.65%
CC12CCC(C(=O)N(CC(O)Cn3c4ccc(Cl)cc4c4cc(Cl)ccc43)C1=O)C2(C)C (stereo not shown) [TCMDC-125719]	82.98%
CC(C)CNCc1ccc(-c2ccc(CNC3CCN(Cc4ccccc4)CC3)cc2)cc1 [TCMDC-140488]	73.02%
O=[N+]([O-])c1ccc(-n2nc(Cc3ccccc3)n(Cc3cccc(F)c3)c2=S)c(C(F)(F)F)c1 [TCMDC-135486]	73.39%
O=C(NCCc1ccccc1)N(Cc1ccccc1-c1ccc(CNC2CCCC2)cc1)C1CCN(Cc2ccccc2)CC1 [TCMDC-140613]	98.8%
Cc1cc2nc(NC3=NC4(c5ccccn5)N=C(Nc5nc6cc(C)c(C)cc6[nH]5)NC4(c4ccccn4)N3)[nH]c2cc1C (stereo not shown) [TCMDC-139105]	-75.39%

Structure (SMILES)	% Inhibition
CN(CC(=O)Nc1ccc(F)c(F)c1F)c1ncnc2sc(-c3ccccc3)cc12 [TCMDC-124491]	23.36%
CN1CCN(c2ccnc3ccc(NC(=O)Nc4ccc(-c5ccncc5)c5ccccc45)cc23)CC1 [TCMDC-139251]	-4.793%
CCNc1cc(C(=O)N[C@@H](Cc2ccccc2)[C@H](O)CNCc2cc(C#N)ccc2OC)cc(N2CCCC2=O)c1 [TCMDC-141684]	32.6%
O=C(Nc1cc(C(F)(F)F)ccc1N1CCOCC1)C(Cl)(Cl)Cl [TCMDC-123707]	15.78%
Fc1ccc2nc(-c3cccc(-c4ccc(CNCCc5ccncc5)cc4)c3)[nH]c2c1 [TCMDC-132854]	81.48%
c1ccc(CN2CCC(NCc3ccccc3-c3cccc(CNCc4ccc5c(c4)OCO5)c3)CC2)cc1 [TCMDC-140474]	47.21%
O=C(Nc1ccon1)c1cc(-c2cccnc2)nc2ccc(Br)cc12 [TCMDC-125217]	-5.67%
N#Cc1ccc(-c2ccc(OCC(O)CN3CCCN(Cc4cccc(O)c4Cl)CC3)cc2)cc1 (stereo not drawn) [TCMDC-141431]	-23.75%
C=CCOc1ccc(-c2c(C)[nH]c(C)c(Br)c2=O)cc1 [TCMDC-135042]	74.1%
CCC(C)(C)NC(C)C(O)c1ccc(C(F)(F)F)cc1 (stereo not drawn) [TCMDC-138152]	-4.943%
COc1cccc(OC)c1OCCCOc1c(C)nc(N)nc1N [TCMDC-131352]	5.526%
CCc1ccc(OCc2ccccc2C(=O)Nc2ccc3nc(C)cc(N)c3c2)cc1 [TCMDC-125882]	102.8%
CCCc1c(C(=O)NC2CCC(CN3CCC(c4c[nH]c5ccccc45)CC3)CC2)cnn1-c1ccc(Cl)cc1 (stereo not drawn) [TCMDC-140261]	29.96%
CCN(CC)CCCNCc1ccc(-c2ccc(C(F)(F)F)cc2)cc1 [TCMDC-141087]	65.86%
Cn1nc(-c2ccc(CN[C@@H]3CCc4ccc(O)cc43)cc2)c2cnc(NC3CCCC3)nc21 [TCMDC-135029]	-22.32%
Cc1cc(CNCCCCCCCNCc2ccc(-c3ccccc3)cc2)ccc1O [TCMDC-140415]	101%
COc1cc2c(cc1OCCN1CCC(N3CCCCC3)CC1)N(C(=O)/C=C/c1ccccc1Cl)CC2 [TCMDC-140770]	68.26%
CCc1ccc(-c2nc3cc(NC(=O)c4cc([N+](=O)[O-])cc([N+](=O)[O-])c4)ccc3o2)cc1 [TCMDC-124220]	-7.299%
CC(Cc1ccc(NC(=O)c2ccc(CNCc3ccccc3)cc2)cc1)N(CCc1cccc(Cl)c1)C(=O)OC(C)(C)C (stereo not drawn) [TCMDC-139859]	-24.54%
Cc1cccc2[nH]c(-c3cccc(-c4ccc(CN5CCN(CCO)CC5)cc4)c3)nc12 [TCMDC-133026]	5.684%
CCOC(=O)c1ccc(NC(=O)Nc2ccc(-c3ccc(-c4nc5ccccc5[nH]4)cc3)cc2)cc1 [TCMDC-133265]	-0.3523%
C=CCc1cc(Cc2cnc(N)nc2N)cc(CCC)c1OC [TCMDC-138039]	23.16%
